From PubChem
Sampled rows, rich in hits. Any-hit rate of the full collection: about 11%.
hNpr1 antagonist: antagonists of human natriuretic peptide receptor Npr1 | Potency, µM (doses to about 46.3 µM), actives largely listed as inhibitors | P16066 | AID 1347048 | actives 1.6% (n = 76,000) | HEK293 hNpr1 GloSensor cGMP, ANP-stimulated luminescence; calls by dose curve; also: nearly all actives have a fitted effect of over 60% in size
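HEK293 cells stably expressing human Npr1 and cGMP GloSensor pGS-40F, loaded 2 h with 2% GloSensor reagent, given compound 30 min at room temperature. Luminescence read before and 20 min after 0.1 nM hNppA.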
3T3 cytotox: NIH 3T3 cell cytotoxicity; NIH 3T3 viability, CellTiter-Glo ATP luminescence, 48-72 h; Potency, µM (top dose mostly 96.7 µM), usual class: inhibitors; actives 4.3% (n = 94,000); AID 1345082; also: nearly all actives have a fitted effect of over 55% in size
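Cells were seeded at 400 per well, treated with pin-transferred compound, and kept 48 or 72 hr at 37 °C before CellTiter-Glo addition and luminescence imaging of cellular ATP.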
Luciferase inh: Photinus pyralis luciferase inhibition | actives 2.5% (n = 76,000) | Potency, µM (top dose mostly 115 µM), hits mostly inhibitors | P08659 | purified P. pyralis luciferase, luminescence, biochemical | AID 1347043; also: nearly all actives have a fitted effect of over 65% in size
Target sequence (P08659 whole entry, looked up): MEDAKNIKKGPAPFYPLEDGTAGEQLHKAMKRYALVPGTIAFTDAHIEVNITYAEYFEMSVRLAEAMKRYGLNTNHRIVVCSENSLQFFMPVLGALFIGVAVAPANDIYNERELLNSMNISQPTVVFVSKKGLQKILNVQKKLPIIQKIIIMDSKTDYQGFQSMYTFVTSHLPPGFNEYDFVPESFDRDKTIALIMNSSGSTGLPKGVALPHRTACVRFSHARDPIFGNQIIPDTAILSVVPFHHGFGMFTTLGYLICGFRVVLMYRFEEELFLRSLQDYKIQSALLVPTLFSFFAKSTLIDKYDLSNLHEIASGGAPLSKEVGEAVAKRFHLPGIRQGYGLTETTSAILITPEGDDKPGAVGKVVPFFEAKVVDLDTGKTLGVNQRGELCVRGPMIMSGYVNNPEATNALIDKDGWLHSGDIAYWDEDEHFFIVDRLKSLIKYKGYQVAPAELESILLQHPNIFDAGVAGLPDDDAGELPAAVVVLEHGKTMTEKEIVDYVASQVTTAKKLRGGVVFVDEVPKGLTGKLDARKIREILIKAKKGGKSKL
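Inhibitors were tested against purified firefly luciferase in a biochemical, low-substrate format (both substrates at 10uM) and luminescence measured with a CCD imager.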
HEK293 tox: cytotoxic compounds in HEK 293 cells. Potency, µM (series often up to 115 µM), hits mostly inhibitors. actives 6.6% (n = 94,000). AID 1345083. HEK 293 viability, ATP luminescence (CellTiter-Glo), 48-72 h; also: nearly all actives have a fitted effect of over 60% in size
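CellTiter-Glo luminescence (cellular ATP) was read after 48 or 72 hr of compound exposure at 37 degree Celsius. Cells were HEK 293 plated at 250 cells/well.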
Numbers stand for hits; n = inactive; u = inconclusive; x = no result shown. Unless noted, calls follow the shape of the dose curve; as a rule, active = well fitted curve in the direction sought with a large enough effect; inconclusive = small, poorly fitted or top-dose-only effect, or another doubt; inactive = no such curve, though single readings can be large; an effect the other way counts as inactive or inconclusive.

SMILES | hNpr1 antagonist | 3T3 cytotox | Luciferase inh | HEK293 tox
O=C(c1ccco1)N1CCC(n2cc(-c3nc(-c4ccccc4)no3)nn2)CC1 | n | u | n | u
O=C(C1CCCN1C(=O)Nc1ccc(Cl)cc1)N1CCC(c2nc3ccncc3[nH]2)C1 (centres undefined) | x | u | x | n
O=C(NCc1ccccc1)c1cc2n(n1)CC(c1ccc(Cl)cc1)OC2 (centres undefined) | u | u | n | u
O=C1N(CCCCOc2ccccc2)c2ccccc2NC12CCNCC2 | n | u | n | 20µM
COc1cccc(CN2CCNc3cnc(OCc4cccnc4)cc3C2)c1 | n | u | n | u
O=C(NCCN1CCOCC1)c1c(-c2ccccc2)cc(=O)n2c1CCC2 | x | n | x | n
COc1ccccc1Nc1ccnc(N2CCC[C@H]2C(=O)NCc2cccs2)n1 | x | n | x | u
COc1cc(C)c2c(c1C)C[C@H](C(C)C(=O)NC(C)(C)C)CC2 (some centres undefined) | n | u | n | u
COc1cccc(CNC(=O)c2ccc3nc(-c4ccnc(Cl)c4)oc3c2)c1 | x | n | x | n
Cc1ccc(C2=NC3(CCN(C(=O)c4ccco4)CC3)ON2)cc1 | n | n | 28µM | n
COc1ccc(CN(C(=O)c2ccco2)c2ccc(CC(=O)NC(C)c3ccccc3)cc2)cc1 (centres undefined) | n | u | n | u
O=C(c1ccc(Cl)cc1)N1CC2(CCN(Cc3c[nH]c4ccccc34)CC2)Cc2ccccc21 | x | 11µM | x | 20µM
CC(C)CN1CCN(C2CCOC3(CCN(S(=O)(=O)Cc4ccccc4)CC3)C2)CC1 (centres undefined) | x | n | x | n
Cc1ccc(C(=O)Nc2cc(C3CCCC3)nn2C)cc1 | x | n | x | u
Cc1nnc2ccc(N3CCCC(NC(=O)C4CCCC4)C3)nn12 (centres undefined) | x | n | x | u
COc1ccc(CCC(=O)NCC2Cn3cccc3C(=O)N2Cc2cccnc2)cc1 (centres undefined) | x | n | x | n
COc1ccc(C(=O)Nc2ccc3c(c2)CN(Cc2cccc(OC)c2OC)C(=O)CO3)cc1OC | n | n | n | u
O=C(c1ccccc1F)N1CCC2(CC1)C(=O)NCN2Cc1ccc(Cl)cc1 | n | n | n | u
O=C(Nc1ccc(F)cc1)N1CC[C@H]2COC(=O)N2c2cc(F)ccc2C1 | n | u | 56µM | n
Cc1cc(F)ccc1-c1[nH]nc2ncc(-c3ccnn3C)nc12 | n | n | n | u
CCOc1ccc(C2Cn3nnc(-c4nc(-c5ccccc5)no4)c3CO2)cc1 (centres undefined) | n | n | 8.9µM | n
c1ccc(CCCN2CC[C@H](c3nc4ccccc4s3)C2)cc1 | n | 89µM | u | 100µM
COc1ccccc1CN1CCc2nc(C(=O)NCc3cccc(F)c3)oc2CC1 | n | u | n | u
Cc1cccc(-c2nc3ccc(C(=O)NCCc4ccccc4)cc3o2)n1 | x | u | x | 100µM
Clc1ccccc1C1Cn2cnc(-c3nc(-c4ccccc4)no3)c2CO1 (centres undefined) | n | n | n | n
SMILES | hNpr1 antagonist | 3T3 cytotox | Luciferase inh | HEK293 tox
COc1cccc(CC(=O)N2CCC3(CC2)OC(=O)N(Cc2ncccn2)C3(C)c2ccccc2)c1 (centres undefined) | n | u | n | n
O=C(Cc1cccc(F)c1)N1CCC(OCCOc2cccnc2)CC1 | x | n | x | n
O=C(O)c1ccc(CN2CCOC[C@H]2c2ncc(-c3ccc(Cl)s3)[nH]2)cc1 | n | n | n | n
O=C(c1ccccn1)N1CCC(c2cc(-c3ccccc3)n[nH]2)CC1 | n | n | n | u
Cc1ccc(NC(=O)c2cc3n(n2)CC(c2ccc(Cl)cc2)OC3)c(Cl)c1 (centres undefined) | n | n | n | u
Cc1nn(-c2ccccc2)c(C)c1[C@@H]1C=C[C@@H](NC(=O)CC(C)(C)CC(=O)O)C1 | n | n | n | n
CC(C)C[C@@H]1N[C@H](C(=O)NC2CC2)Cc2cn(Cc3nccn3C)c3cccc1c23 | n | u | n | u
CCC1Oc2ccc(NC(=O)COC)cc2CN(Cc2ccc(F)cc2)C1=O (centres undefined) | n | n | n | u
O=C(Nc1ccc(Cl)cc1)N1CCc2nc(C3CC3)nc(-c3ccc(Cl)cc3)c2C1 | n | u | n | 28µM
COCC1(O)CCOC2(CCN(C(=O)c3cccs3)CC2)C1 (centres undefined) | x | n | x | n
Cn1cc(CN2CCC(C(=O)N3CCCC3)CC2)c(-c2ccc(C3CCCCC3)cc2)n1 | n | n | n | n
COc1ccc(Nc2ccnc(N3CCC(C(=O)N4CCN(Cc5ccccc5)CC4)CC3)n2)cc1 | x | u | x | 31.6µM
Fc1ccc(-c2ccc3ncc(Nc4ncccn4)n3n2)cc1 | n | u | n | n
O=C(c1ccc2c(c1)OCO2)N1CCCC(n2cc(-c3nc(-c4ccccc4)no3)nn2)C1 (centres undefined) | 11µM | u | u | u
CCCNC(=O)N[C@@H]1CCC[C@@H](C(=O)NCCOC)CC(=O)N(C)C1 | n | n | n | n
O=C(NCc1ccc(C(F)(F)F)cc1)C1CCCN(Cc2cccc(-c3ccsc3)c2)C1 (centres undefined) | x | 35.5µM | x | u
Oc1ccccc1CN1CCNc2cnc(OCc3cccnc3)cc2C1 | u | n | n | 100µM
CN1CCN(c2ccc(-c3noc([C@@H]4CCCN4CCCc4ccccc4)n3)cn2)CC1 | n | 40µM | n | u
COc1ccc2[nH]c(C[C@@H]3C[C@@H](C(C)C)[C@H](CNCc4cccnc4)C=C3C)nc2n1 | n | 89µM | n | 63µM
COc1cccc2sc(NC(=O)c3ccc4c(c3)OCCN(C3CCC3)C4)nc12 | u | u | u | 32µM
Cc1cccc(OCCc2noc(C3CN(C(=O)c4cnccc4C)C3)n2)c1 | n | n | n | u
CC(=O)c1cccc(NC(=O)O[C@@H]2CO[C@H]3[C@@H]2OC[C@@H]3Nc2nccc(-c3cccc(F)c3)n2)c1 | u | u | u | 35.5µM
Cc1ccccc1NC(=O)N1c2ccccc2CC1c1noc(C2CCOCC2)n1 (centres undefined) | n | n | n | n
COc1ccccc1-n1c(=O)c(C(=O)N2CCN(C(=O)c3ccccc3F)CC2)nc2cccnc21 | x | n | x | n
COc1cccc(CN2C(=O)OC3(CCN(C(=O)c4ccn(C)n4)CC3)C2(C)c2cccnc2)c1 (centres undefined) | n | 35µM | n | n
Cc1ccc(CNC(=O)c2ccc(-c3ccc(N4CCSCC4)nc3)cc2)o1 | n | u | 28µM | u
COc1ccc2nc(C[C@@H]3C[C@@H](C(C)C)[C@H](CN)C=C3C)[nH]c2c1 | n | 70.8µM | n | u
